Inconclusive results are not listed. Active and inactive are the calls of the source. Rule for the calls, unless noted: active = hit-call score of the fitted dose curve at least 0.9, where 1 is the maximum; inconclusive = response in the unintended direction; inactive = score below 0.9.
Key:
[1] = TOX21_p53_BLA_p2_viability: Viability Assessment in the Tox21 HCT-116 p53 Agonism Beta-lactamase Assay, Phase 2 (AID 2283591);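 note: compound exposure lasted 16 h at 37 °C; actives lower the ATP signal meaning cytotoxicity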
In short: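 HCT-116 p53-bla cells (4000/well) rested 5 h at 37C, then received compounds in DMSO (217-fold dilution) for 16 h at 37C, 5% CO2. After the CCF4 read, CellTiter-Glo was added; ATP luminescence was read after 30 min at room temperature.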

[2] = TOX21_p53_BLA_p3_viability: Viability Assessment in the Tox21 HCT-116 p53 Agonism Beta-lactamase Assay, Phase 3 (AID 2283593);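 note: cells exposed to compound for 16 h before reading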
In short: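 HCT-116 cells (4000/well) rested 5 h at 37C, then got DMSO compounds by pin tool (217-fold dilution) for 16 h at 37C, 5% CO2. After the bla read, CellTiter-Glo was added and luminescence read at 30 min, room temperature.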

[3] = TOX21_p53_BLA_p4_viability: Viability Assessment in the Tox21 HCT-116 p53 Agonism Beta-lactamase Assay, Phase 4 (AID 2283597);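 note: hits lower the luminescence signal meaning cytotoxicity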
In short: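 Cells plated, 5 h pre-incubation; DMSO compounds pinned (217-fold dilution); 16 h, 37C/5% CO2; CCF4-AM 2 h RT; CellTiter-Glo 30 min RT; luminescence read.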

[4] = target: Cellular tumor antigen p53 (Homo sapiens) (UniProt P04637); test: TOX21_p53_BLA_p3_ratio: Tox21 HCT-116 p53 Agonism Beta-lactamase Assay, Ratio, Phase 3 (AID 2283596)
In short: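 HCT116 p53-bla cells (4000/well) given compound in DMSO (217-fold dilution) after 5 h, incubated 16 h at 37C. CCF4-AM substrate 2 h at room temperature; 460/530 nm emission ratio, gain fitted against DMSO.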

[5] = TOX21_p53_BLA_p5_viability: Viability Assessment in the Tox21 HCT-116 p53 Agonism Beta-lactamase Assay, Phase 5 (AID 2283600)
In short: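 4000 cells/well; 5 h pre-incubation; DMSO compounds pin-transferred, 217-fold dilution; 16 h, 37C/5% CO2; CCF4-AM 2 h RT; CellTiter-Glo 30 min RT; luminescence.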

[6] = CCTE_Harrill_HTTr_Viability_MCF7: CCTE's 6-hour Cell Viability Assessment for the High-Throughput Transcriptomics (HTTr) Platform, in MCF-7 cells cultured in DMEM + 10% fetal bovine serum, Harrill Lab (AID 2284010; active = hit-call score of the fitted dose curve at least 0.9, where 1 is the maximum; inactive = score below 0.9)
In short: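 Cells were dosed with chemicals in an eight-point dilution series, imaged 6 hours later for propidium iodide uptake, and the endpoint was analyzed by bidirectional fitting against DMSO as negative control.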

[7] = CCTE_Harrill_HTTr_Apoptosis_MCF7: CCTE's 6-hour Apoptosis Assessment for the High-Throughput Transcriptomics (HTTr) Platform, in MCF-7 cells cultured in DMEM + 10% fetal bovine serum, Harrill Lab (AID 2284011; active = hit-call score of the fitted dose curve at least 0.9, where 1 is the maximum; inactive = score below 0.9)
In short: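 MCF-7 (DMEM + 10% FBS), 384-well; 8-pt dilution series, 6 h chemical exposure; caspase-3/7 activation via CellEvent Caspase 3/7 Green, HCI; bidirectional fit vs DMSO.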

[8] = CCTE_Harrill_HTTr_CellCount_MCF7: CCTE's Cell Proliferation Assessment for the High-Throughput Transcriptomics (HTTr) Platform, Harrill Lab (AID 2284012);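 note: count of Hoechst-stained nuclei per well by high-content imaging in MCF-7 cells; cells exposed to compound for six hours; intended direction is loss of nuclei count meaning fewer cells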
In short: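 Chemicals in eight-point dilution series are added to MCF-7 cells for six hours, nuclei are stained with Hoechst and imaged, and per-well nuclei counts are fitted in both directions relative to DMSO controls.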

[9] = target: Cellular tumor antigen p53 (Homo sapiens) (UniProt P04637); test: TOX21_p53_BLA_p5_ratio: Tox21 HCT-116 p53 Agonism Beta-lactamase Assay, Ratio, Phase 5 (AID 2283599)
In short: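 HCT-116 cells carrying a p53-inducible beta-lactamase reporter were seeded at 4000 cells/well and dosed after 5 h with compound in DMSO (217-fold dilution). After 16 h at 37C, CCF4-AM substrate was added for 2 h, and the 460/530 nm emission ratio was scored as gain-of-signal versus DMSO.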

[10] = target: Cellular tumor antigen p53 (Homo sapiens) (UniProt P04637); test: TOX21_p53_BLA_p4_ratio: Tox21 HCT-116 p53 Agonism Beta-lactamase Assay, Ratio, Phase 4 (AID 2283601)
In short: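 HCT116 cells carrying an inducible beta-lactamase reporter were plated at 4000 cells/well, rested 5 h, then exposed to compounds in DMSO (217-fold dilution) for 16 h at 37C. CCF4-AM substrate was loaded 2 h at room temperature; 460/530 nm emission ratio scored gain-of-signal versus DMSO.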

[11] = ACEA_ER_AUC_viability: ACEA Biosciences xCELLigence Real-Time Cell Analysis on Estrogen Receptor Agonism for Viability (AID 2283782);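 note: continuous compound exposure with impedance area under curve over 80 h; hit means loss of impedance signal meaning reduced cell growth or viability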
In short: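 T-47D human breast cells in phenol red-free RPMI1640 with 10% charcoal-stripped FBS were dosed with an 8-point 1:4 dilution series from 100 uM top final concentration, in duplicate. Impedance-based growth was followed for 80 h; AUC analysed versus DMSO.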

Measured: AC50

Cellular tumor antigen p53 (Homo sapiens), sequence (P04637 whole entry, looked up): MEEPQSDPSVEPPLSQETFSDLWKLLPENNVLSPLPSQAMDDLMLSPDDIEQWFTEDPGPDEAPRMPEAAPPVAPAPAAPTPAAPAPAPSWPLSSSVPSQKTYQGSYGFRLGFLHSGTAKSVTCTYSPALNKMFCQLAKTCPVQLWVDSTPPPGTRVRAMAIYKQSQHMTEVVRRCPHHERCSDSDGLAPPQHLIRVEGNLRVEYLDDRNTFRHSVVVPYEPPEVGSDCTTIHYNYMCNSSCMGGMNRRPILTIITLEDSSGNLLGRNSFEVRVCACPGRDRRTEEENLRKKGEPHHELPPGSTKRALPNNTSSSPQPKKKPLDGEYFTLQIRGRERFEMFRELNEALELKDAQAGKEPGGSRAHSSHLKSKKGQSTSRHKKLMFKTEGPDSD

CCCCCCCCCCCCCCCCCC(=O)O
inactive: [1] | [2] | [3]

CCCCc1c(C)nc(NCC)[nH]c1=O
inactive: [1] | [2] | [4] | [3] | [5] | [6] | [7] | [8]

CO[C@]12CC[C@@]3(C[C@@H]1[C@](C)(O)C(C)(C)C)[C@H]1Cc4ccc(O)c5c4[C@@]3(CCN1CC1CC1)[C@H]2O5
inactive: [9] | [5]
active: [1] 75 µM | [2] 70.3 µM | [4] 86.6 µM | [3] 60.6 µM | [10] 84.8 µM

CCOC(=O)CBr
inactive: [1] | [2] | [4] | [3] | [5] | [10]

CC(Cc1ccccc1)NCc1ccccc1Cl (stereo not drawn)
inactive: [1] | [2] | [4] | [3] | [9] | [10]

CCCN(CC1CC1)c1c([N+](=O)[O-])cc(C(F)(F)F)cc1[N+](=O)[O-]
inactive: [1] | [2] | [4] | [3] | [9] | [5] | [6] | [7]
active: [11] 25.4 µM

CNC(=O)Oc1ccccc1C(=O)Nc1ccccc1
inactive: [1] | [2] | [4] | [9]
